About 83,000 compounds went through this panel and 20% of them were active in at least one assay; those are over-represented in the sample as a whole.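 Compound tested at a single concentration for 48 hours in 96-well plates; a percent growth value below 10 was scored as active.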 Unmarked numbers belong to inactive results. Active and inactive are the calls of the source.
What was measured:
Assay in all cases: NCI-60 one-dose screen, 48 h (100 = growth as untreated, 0 = no growth, -100 = all killed)
Settings in all cases: 10 µM unless noted
[1] = test system: NCI-H23 lung
[2] = test system: NCI-H226 lung
[3] = test system: NCI-H322M lung
[4] = test system: HOP-62 NSCLC
[5] = test system: NCI-H460 lung
[6] = test system: NCI-H522 lung
[7] = test system: A549/ATCC NSCLC
[8] = test system: 786-0 renal
[9] = test system: COLO 205 colon
[10] = test system: DU-145 prostate
[11] = test system: K-562 leukemia
[12] = test system: MDA-MB-231 breast
[13] = test system: RXF 393 renal
[14] = test system: SF-268 CNS
[15] = test system: SF-295 CNS
[16] = test system: SF-539 CNS
[17] = test system: UACC-257 melanoma
[18] = test system: M14 melanoma
[19] = test system: HCT-15 colon
[20] = test system: MALME-3M melanoma

| SMILES | growth [1] | growth [2] | growth [3] | growth [4] | growth [5] | growth [6] | growth [7] | growth [8] | growth [9] | growth [10] | growth [11] | growth [12] | growth [13] | growth [14] | growth [15] | growth [16] | growth [17] | growth [18] | growth [19] | growth [20] |
| --- | --- | --- | --- | --- | --- | --- | --- | --- | --- | --- | --- | --- | --- | --- | --- | --- | --- | --- | --- | --- |
| Clc1ccccc1[C@@H]1C[C@@H]2Cc3cc(Br)c4ccccc4c3N1O2 | 50.8% | 73.5% | 61% | 54.3% | 18.1% | 20% | 48% | 56.1% | 33.1% | 61% | 10% | 39% | 39.3% | 46.1% | 24.6% | 6.71% (active) | 47.4% | 20.8% | 35.7% |  |
| c1ccc(-c2nn[nH]n2)c(-c2ccc(CN3CCN(c4nsc5ccccc45)CC3)cc2)c1 | 85.7% | 105% | 96.7% | 110% | 98.4% | 69% | 98.6% | 110% | 114% | 97.5% |  | 88.6% | 113% | 98.3% | 94.1% |  | 99.8% | 108% | 82.9% | 108% |
| Oc1ccccc1C=Nc1ccccc1N=Cc1ccccc1O.[Cu+2] | 33.1% | 71.1% | 51.1% | 66% | 84.1% | 14.9% | 66% | 90.9% | 83.7% | 68.5% | 36.7% | 63.5% | 104% | 75.2% | 68.6% | 76% | 45.4% | 65.2% | 56.5% |  |
| COc1ccc(-c2nc3sccn3c2-c2ccnc(S(C)(=O)=O)n2)cc1 | 100% | 90.4% | 55.4% | 78.7% | 88.9% | 26.7% | 105% | 99.1% | 84.2% | 56.7% |  | 84.3% | 97.5% | 95% | 74.9% | 109% | 111% | 102% | 84.3% | 75.1% |
| COc1ccc(/C=C/C(=O)Nc2cccnc2Nc2ccc(F)cc2)cc1 | 93.6% | 85.5% | 101% | 117% | 108% | 92.5% | 84.6% | 95.6% | 109% | 118% |  | 91.7% | 102% | 112% | 87.9% | 93.7% | 97.9% | 103% | 102% | 122% |
| O=C1NCC(Nc2ccc(Br)cc2Cl)C(=O)N1 (stereo not given) | 100% | 109% | 126% | 113% | 112% | 93% | 122% | 103% | 98% | 119% | 95.5% | 104% | 112% | 105% | 118% | 98.9% | 160% | 93.8% | 107% |  |
| O[C@@H]1Cc2ccc3ccccc3c2N[C@H](c2ccoc2)C1 | 96.6% | 93.5% | 112% | 98.8% | 116% | 94.8% | 100% | 108% | 107% | 112% | 102% | 96.2% | 108% | 105% | 110% | 93.6% | 105% | 101% | 111% |  |
| CC1(C)OC(=O)C(=Cc2ccccc2Br)C(=O)O1 | 101% | 96.9% | 101% | 106% | 102% | 88.8% | 103% | 103% | 109% | 116% | 87.4% | 109% |  | 104% | 99.7% | 91.9% | 95.3% | 88% | 88.6% |  |

Reference: PubChem BioAssay (NCI)
